Among the data in PubChem BioAssay (NCATS) are Potency values, retold here.

The structures appear in SMILES notation. Inconclusive results are not listed. A call without a number means that no potency is given here. Activity calls are given as the source filed them. Calls come from the whole dose curve; as a rule, active = well fitted inhibition curve with a large enough effect; inconclusive = small, poorly fitted or top-dose-only effect; inactive = flat fitted curve, though single readings scatter.

For this assay, the target named is Luciferin 4-monooxygenase (Photinus pyralis) (UniProt P08659). Nature of the assay: Biochemical firefly luciferase enzyme assay for NPC (AID 624030).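 Note: purified P. pyralis luciferase at 10 nM with luciferin and ATP substrate; nearly all actives have a fitted effect of over 70% in size.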 The settings on record: purified P. pyralis luciferase, luminescence, 5 min; series mostly up to 58.6 µM. A digest of the protocol: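 Direct inhibition of firefly luciferase enzyme (10 nM final, 50 mM Tris Acetate) assessed by luminescence within 5 minutes. Percent activity scaled between DMSO and PTC124 positive control, with concentration-effect curves classified by fit quality and response.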
Luciferin 4-monooxygenase (Photinus pyralis), sequence (P08659 whole entry, looked up): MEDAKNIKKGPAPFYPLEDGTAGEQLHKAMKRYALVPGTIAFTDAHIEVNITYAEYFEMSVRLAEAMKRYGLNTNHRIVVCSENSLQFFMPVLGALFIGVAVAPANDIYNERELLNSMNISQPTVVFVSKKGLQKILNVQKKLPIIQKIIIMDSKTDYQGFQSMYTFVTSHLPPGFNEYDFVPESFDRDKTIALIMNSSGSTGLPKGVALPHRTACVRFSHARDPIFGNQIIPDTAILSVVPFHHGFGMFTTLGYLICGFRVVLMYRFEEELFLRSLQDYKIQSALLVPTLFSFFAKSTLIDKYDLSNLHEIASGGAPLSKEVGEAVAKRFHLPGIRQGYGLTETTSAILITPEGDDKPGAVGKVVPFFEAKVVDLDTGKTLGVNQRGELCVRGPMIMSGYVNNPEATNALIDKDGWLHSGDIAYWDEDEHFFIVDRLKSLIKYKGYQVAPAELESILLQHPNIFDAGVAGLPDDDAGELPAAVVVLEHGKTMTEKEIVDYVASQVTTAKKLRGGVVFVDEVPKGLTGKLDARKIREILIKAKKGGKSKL
Regarding `CC(C)c1c(C(=O)Nc2ccccc2)c(-c2ccccc2)c(-c2ccc(F)cc2)n1CC[C@@H](O)C[C@@H](O)CC(=O)O`, the Potency result is “inactive”. `NC(=O)NC(=O)Cc1ccccc1`: the Potency result is “inactive”.

Consider `CN(C)CCCN1c2ccccc2CCc2ccccc21`, for which the Potency result was “inactive”.

Consider `NCC(=O)CCC(=O)O`, for which the Potency entry was “inactive”.

For the compound `CCN(CC)CCNC(=O)c1c(C)[nH]c(/C=C2\C(=O)Nc3ccc(F)cc32)c1C`, the Potency entry was “inactive”. Then `O=C(O)CC(O)C(=O)O` (centres undefined), with “inactive”; and `CCCn1cnc2c1c(=O)n(CCCCC(C)=O)c(=O)n2C`, with “inactive”. Then `CC(C)(C)C(=O)C(Oc1ccc(Cl)cc1)n1ccnc1` (centres undefined), with “inactive”; and `CC(C)(C(=O)O)c1ccc(C(O)CCCN2CCC(C(O)(c3ccccc3)c3ccccc3)CC2)cc1` (centres undefined), with “inactive”; and `O=C(O)c1ccccc1-c1ccc(C(F)(F)F)cc1`, with “inactive”. The result for `CSc1ccc2c(c1)N(CCC1CCCCN1C)c1ccccc1S2` (centres undefined) reads “inactive”. For `COc1ccc(S(=O)(=O)Nc2nnc(CC(C)C)s2)cc1`, the Potency result is “inactive”. The result for `Cc1ccc(C(C)C)cc2c(C)ccc1-2` reads “inactive”; that for `O=C(O)Cc1sc(-c2ccccc2)nc1-c1ccc(Cl)cc1`, “inactive”; that for `CNCCCC1c2ccccc2C=Cc2ccccc21`, “inactive”.

Consider `NC(=O)NNc1ccccc1`, for which the Potency entry was “inactive”. The result for `CNCCC(Oc1ccc(C(F)(F)F)cc1)c1ccccc1` (centres undefined) reads “inactive”; that for `N[C@@H](CSCCCO)C(=O)O`, “inactive”; that for `CCCCN(CCCC)CCCOC(=O)c1ccc(N)cc1`, “inactive”.

With `O=c1cc[nH]c(=S)[nH]1`, the Potency result was “inactive”.

On to `CCCCOc1cc(C(=O)OCCN(CC)CC)ccc1N`, for which the Potency result is “inactive”. The result for `CC(=O)Nc1ccc(/C=N/NC(N)=S)cc1` reads “inactive”; that for `Cc1cccc(C)c1NC(=O)CN(CC(=O)O)CC(=O)O`, “inactive”; that for `COc1cc(C(=O)N2CCOCC2)cc(OC)c1OC`, “inactive”. Then `CCCCN(CCCC)CC(O)c1cc(Cl)cc2c1-c1ccc(Cl)cc1/C2=C/c1ccc(Cl)cc1` (centres undefined), with “inactive”; and `CN1CCCCC1CCN1c2ccccc2Sc2ccc(S(C)=O)cc21` (centres undefined), with “inactive”. Consider `CCN(CC)CCOC(=O)C1(C2CCCCC2)CCCCC1`, for which the Potency entry is “inactive”. The result for `O=C1OC(OC(=O)c2cccnc2Nc2cccc(C(F)(F)F)c2)c2ccccc21` (centres undefined) reads “inactive”; that for `CCCCc1ncc(/C=C(\Cc2cccs2)C(=O)O)n1Cc1ccc(C(=O)O)cc1`, “inactive”; that for `CCOc1nc2cccc(C(=O)O)c2n1Cc1ccc(-c2ccccc2-c2nn[nH]n2)cc1`, “inactive”. The result for `CSc1ccc2c(c1)C(N1CCN(C)CC1)Cc1ccccc1S2` (centres undefined) reads “inactive”. The result for `Cc1cc2c(cc1S(N)(=O)=O)S(=O)(=O)CCC2` reads “inactive”; that for `O=C(CCCN1CCN(c2ccccn2)CC1)c1ccc(F)cc1`, “inactive”; that for `CCC(=O)Nc1ccc(O)cc1`, “inactive”.
